38 molecules from PubChem BioAssay (NCATS) can be followed below.

Records with an inconclusive call do not appear. Active and inactive are the calls of the source. The call rests on the fitted dose curve; in most records, active means well fitted inhibition curve with a large enough effect; inconclusive means small, poorly fitted or top-dose-only effect; inactive means flat fitted curve, though single readings scatter.

Common to all, as to test: qHTS assay to identify novel small-molecules to repurpose for Merkel cell carcinoma treatment (AID 1296009); further: nearly all actives have a fitted effect of over 60% in size
Common to all, as to details: MCC and control cell lines, CellTiter-Glo viability, 72 h; series mostly up to 46 µM
For orientation: In qHTS, concentration-response curves come from the screen itself.

One test concerns MCC-13. An outline of the steps:
(§1)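 Cell viability, measured as CellTiter-Glo luminescence, was normalized between DMSO and no-cell wells. The cells had been exposed to 8- or 11-point compound dilutions for 72 hr at 37 degree celsius.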

For the next test, the system named is MCC-26. Summed up: as §1
A further test relates to MKL-1. Summed up: as §1
The test system of the next test is MKL-2. An outline of the steps: as §1
The next test deals with UISO. An outline of the steps:
as §1

Another test has as its system WaGa. Summed up:
as §1
Potency means the concentration at half of the fitted maximal effect.

`COc1ccc(C=CC(=O)Nc2ccccc2C(=O)O)cc1OC`: the Potency entry with MCC-13, in the test with MCC-26, with MKL-1, in the test with MKL-2, with UISO and with WaGa was “inactive” in each case.
Turning to `COc1ccc2ccc(=O)oc2c1CC=C(C)C`, the Potency entry in the test on MCC-13, in the test with MCC-26 and in the test on UISO was “inactive” each time. In addition, the Potency in the test on MKL-1 is 10.5 µM (active); with MKL-2 it was 11.8 µM (active); with WaGa, 5.26 µM (active).
With `O=C(O)CCC=CCC[C@@H]1[C@H](N2CCCCC2)[C@@H](O)C[C@@H]1OCc1ccc(-c2ccccc2)cc1`, the Potency result with MCC-13, with MCC-26, in the test on MKL-1, in the test on MKL-2, in the test with UISO and in the test with WaGa was “inactive” each time.
Turning to `NCC1CCC(C(=O)O)CC1` (stereo not given), the Potency result in the test on MCC-13, with MCC-26, in the test with MKL-1, in the test on MKL-2, in the test with UISO and in the test with WaGa was “inactive” in each case.
For the molecule `COc1cc2ncn(-c3cc(OCc4ccccc4S(C)(=O)=O)c(C#N)s3)c2cc1OC`, the Potency result in the test on MCC-13, in the test on MCC-26, with MKL-1, in the test on MKL-2, with UISO and with WaGa was “inactive” in each case.
`Fc1ccc(C(c2ccc(F)cc2)N2CCN(CC=Cc3ccccc3)CC2)cc1`: the Potency entry in the test with MCC-13, in the test with MCC-26, in the test on MKL-1, in the test with MKL-2, in the test with UISO and in the test with WaGa was “inactive” in each case.
As for `Cc1c(-c2cccc3c(CCCOc4cccc5ccccc45)c(C(=O)O)n(Cc4cccnc4)c23)c(COc2ccc(N3CCN([S+](=O)([O-])N(C)C)CC3)cc2)nn1C`, the Potency result in the test on MCC-13, in the test with MCC-26, in the test on MKL-1, in the test on MKL-2, in the test on UISO and in the test with WaGa was “inactive” throughout.
For the molecule `CC(C)c1onc(-c2c(Cl)cccc2Cl)c1COc1ccc(C=Cc2cccc(C(=O)O)c2)c(Cl)c1`, the Potency entry in the test on MCC-13, with MCC-26, in the test on MKL-1, in the test with MKL-2, with UISO and with WaGa was “inactive” each time.
With `CCC=CC[C@H]1C(=O)CC[C@@H]1CC(=O)OC`, the Potency result in the test on MCC-13, with MCC-26, in the test with MKL-1, in the test on MKL-2, with UISO and with WaGa was “inactive” in each case.
For `C=CC[N+]1([C@H]2C[C@H]3[C@@H]4CC[C@H]5C[C@H](O)[C@@H](N6CCOCC6)C[C@]5(C)[C@@H]4CC[C@]3(C)[C@H]2OC(C)=O)CCCC1`, the Potency result with MCC-13, in the test with MCC-26, in the test with MKL-1, with MKL-2, with UISO and in the test on WaGa was “inactive” in each case.
As for `O=C(O)c1nc(=O)[nH]c(=O)[nH]1`, the Potency result with MCC-13, with MCC-26, with MKL-1, with MKL-2, in the test with UISO and in the test on WaGa was “inactive” throughout.
For `Nc1ncnc2c1ncn2[C@@H]1O[C@H](CO)[C@@H](O)[C@@H]1O`, the Potency result in the test with MCC-13, in the test on MCC-26 and in the test on UISO was “inactive” throughout. The Potency in the test with MKL-1 was 14.8 µM (active); in the test on MKL-2 it was 1.66 µM (active); with WaGa, 1.05 µM (active).
Consider `CC(C)CN(C[C@H](O)[C@H](Cc1ccccc1)NC(=O)O[C@H]1CCOC1)S(=O)(=O)c1ccc(N)cc1`, for which the Potency entry with MCC-13, with MCC-26, with MKL-1, with MKL-2, in the test with UISO and in the test on WaGa was “inactive” each time.
In the case of `C#C[C@]1(O)CC[C@H]2[C@H]3CCc4cc(OC)ccc4[C@H]3CC[C@@]21C`, the Potency entry with MCC-13, in the test with MCC-26, in the test on MKL-1, in the test with MKL-2, in the test with UISO and in the test on WaGa was “inactive” in each case.
Take `CCCCCOC(=O)Nc1nc(=O)n([C@@H]2O[C@H](C)[C@@H](O)C2O)cc1F` (stereo not given in full): the Potency result in the test on MCC-13, in the test on MCC-26, with MKL-1, with MKL-2, in the test with UISO and in the test on WaGa was “inactive” in each case.
Take `CCCCC(C=O)NC(=O)C(CC(C)C)NC(=O)OCc1ccccc1` (stereo not given): the Potency entry with MCC-13, with MCC-26, with MKL-1, in the test on MKL-2, in the test with UISO and with WaGa was “inactive” in each case.
For the molecule `CCC[C@H](N[C@@H](C)C(=O)N1[C@@H]2CCCC[C@H]2C[C@H]1C(=O)O)C(=O)OCC`, the Potency result in the test on MCC-13, in the test on MCC-26, with MKL-1, in the test with MKL-2, with UISO and in the test with WaGa was “inactive” throughout.
Regarding `N#CC(c1ccnc(NCCc2cccnc2)n1)c1nc2ccccc2s1` (stereo not given), the Potency entry with MCC-13, in the test with MCC-26, in the test with MKL-1, in the test on MKL-2 and in the test on UISO was “inactive” throughout.
With `CCC(=C(c1ccc(O)cc1)c1ccc(OCCNC)cc1)c1ccccc1`, the Potency result with MCC-13, in the test on MCC-26, in the test on MKL-1, in the test with MKL-2, in the test on UISO and in the test with WaGa was “inactive” each time.
`COc1cc(F)c(C(C)C)cc1-c1ccc(C(F)(F)F)cc1CN1C(=O)O[C@H](c2cc(C(F)(F)F)cc(C(F)(F)F)c2)[C@@H]1C`: the Potency entry in the test on MCC-13, in the test on MCC-26, in the test on MKL-1, in the test on MKL-2, in the test with UISO and in the test on WaGa was “inactive” in each case.
Turning to `CCOc1ccccc1N=Nc1c(C)[nH]n(-c2nc(-c3ccccc3)cs2)c1=O`, the Potency result with MCC-13, in the test on MCC-26, with MKL-1, in the test on MKL-2, in the test with UISO and in the test on WaGa was “inactive” in each case.
Consider `NC(=O)c1nnn(Cc2cc(Cl)c(C(=O)c3ccc(Cl)cc3)c(Cl)c2)c1N`, for which the Potency result in the test with MCC-13, with MCC-26, with MKL-1, with MKL-2, with UISO and in the test on WaGa was “inactive” throughout.
As for `CN1CCC[C@H]1CCO[C@](C)(c1ccccc1)c1ccc(Cl)cc1`, the Potency result in the test with MCC-13, in the test on MCC-26, with MKL-1, in the test on MKL-2, in the test on UISO and in the test with WaGa was “inactive” in each case.
Take `COc1cc2c(cc1OC)CC(=O)N(CCCN(C)C[C@H]1Cc3cc(OC)c(OC)cc31)CC2`: the Potency result in the test with MCC-13, with MCC-26, in the test on MKL-1, with MKL-2, with UISO and with WaGa was “inactive” throughout.
In the case of `COC(=O)[C@H](c1ccccc1Cl)N1CCc2sccc2C1`, the Potency result with MCC-13, in the test with MCC-26, in the test on MKL-1, in the test on MKL-2, in the test on UISO and in the test with WaGa was “inactive” in each case.
`CNC(=O)[C@H](Cc1ccccc1)NC(=O)[C@H](CC(C)C)[C@H](CSc1cccs1)C(=O)NO`: the Potency result with MCC-13, with MCC-26, in the test with MKL-1, in the test on MKL-2 and in the test on UISO was “inactive” throughout.
As for `N#CC(=C1Nc2ccccc2S1)c1ccnc(OCc2ccc(CN3CCOCC3)cc2)n1`, the Potency result with MCC-13 and in the test with MCC-26 was “inactive” each time. The Potency with MKL-1 was 0.118 µM (active); with MKL-2, 0.132 µM (active); in the test with UISO it was 1.48 µM (active); in the test on WaGa, 0.132 µM (active).
For `O=C1CCCC(=O)C1C(=O)c1ccc(C(F)(F)F)cc1[N+](=O)[O-]`, the Potency entry in the test with MCC-13, in the test on MCC-26, in the test on MKL-1, with MKL-2, in the test on UISO and in the test with WaGa was “inactive” in each case.
`Cc1cc(CS(=O)(=O)c2ccccc2)cc(OCc2ccc(CN3CCC[C@H]3CO)cc2)c1`: the Potency result in the test with MCC-13, in the test on MCC-26, with MKL-1, in the test with MKL-2, in the test on UISO and with WaGa was “inactive” in each case.
Take `C[C@@H]1CC=CC=CC=CC=C[C@@H](O[C@@H]2O[C@H](C)[C@@H](O)[C@H](N)[C@H]2O)C[C@@H]2O[C@](O)(C[C@@H](O)C[C@@H]3O[C@@H]3C=CC(=O)O1)C[C@H](O)[C@@H]2C(=O)O`: the Potency entry in the test with MCC-13, with MCC-26, with MKL-1, with MKL-2, with UISO and with WaGa was “inactive” in each case.
On to `CCNC(=O)Nc1ccc(Oc2ncnc(N)c2C=NOC)cc1Cl`, for which the Potency result in the test on MCC-13, in the test with MCC-26, in the test on MKL-1, in the test on MKL-2, in the test with UISO and with WaGa was “inactive” each time.
Regarding `CC(C)c1c(C(=O)Nc2ccccc2)c(-c2ccccc2)c(-c2ccc(F)cc2)n1CC[C@H](O)C[C@@H](O)CC(=O)O`, the Potency entry with MCC-13 and in the test with MCC-26 was “inactive” each time. For the same molecule, the Potency in the test with MKL-1 was 18.7 µM (active); with MKL-2 it was 10.5 µM (active); with UISO it was 14.8 µM (active); in the test with WaGa it was 23.5 µM (active).
Consider `COc1ccc2c(c1)CC[C@H]1[C@@H]2CC[C@]2(C)[C@@H](NCCCCCCN3C(=O)C=CC3=O)CC[C@H]12`, for which the Potency entry in the test with MCC-13, with MCC-26, in the test on MKL-1, in the test on MKL-2, in the test on UISO and with WaGa was “inactive” each time.
Regarding `CC(C)[C@H](O)C(=O)N[C@@H](C)C(=O)N[C@@H]1C(=O)N(C)CCc2ccccc21`, the Potency entry in the test on MCC-13, in the test on MCC-26, in the test with MKL-1, with MKL-2, in the test on UISO and in the test on WaGa was “inactive” each time.
On to `O=C1CN2Cc3c(ccc(Cl)c3Cl)N=C2N1`, for which the Potency entry in the test on MCC-13, in the test on MCC-26, in the test on MKL-1, with MKL-2, in the test with UISO and in the test on WaGa was “inactive” each time.
`CC[C@H](C=C[C@@H](C)[C@H]1CC[C@H]2[C@@H]3CC=C4C[C@@H](O)CC[C@]4(C)[C@@H]3CC[C@]12C)C(C)C`: the Potency entry in the test with MCC-13, in the test with MCC-26, in the test with MKL-1, in the test with MKL-2, with UISO and in the test with WaGa was “inactive” throughout.
Turning to `N[C@@H](CC(=O)N1CCn2c(nnc2C(F)(F)F)C1)Cc1cc(F)c(F)cc1F`, the Potency entry with MCC-13, in the test on MCC-26, in the test on MKL-1, in the test on MKL-2, in the test on UISO and in the test with WaGa was “inactive” in each case.
On to `CCCCc1ccc(NS(=O)(=O)c2ccc(C)c(C(=O)N3CCN(c4cccc(C)c4C)CC3)c2)cc1`, for which the Potency entry in the test with MCC-13, in the test with MCC-26, in the test on MKL-1, in the test on MKL-2 and in the test on WaGa was “inactive” each time.
